# From PubChem BioAssay AID2778 (National Center for Advancing Translational Sciences (NCATS), 2010)
# Records with an inconclusive call do not appear. The source made the active and inactive calls. The call rests on the fitted dose curve; in most records, active means well fitted inhibition curve with a large enough effect; inconclusive means small, poorly fitted or top-dose-only effect, or effect the other way; inactive means flat fitted curve, though single readings scatter.
# Molecular target: Menin (Homo sapiens) (UniProt O00255)
# Test: Confirmation of Inhibitors Targeting the Menin-MLL Interaction in MLL Related Leukemias: Confirmation in an HTRF (commercial TR-FRET) Assay using His-tagged menin and biotin-labeled MLL peptide
# Settings: His-menin / biotin-MLL peptide binding; series mostly up to 126 µM; activity change, negative = inhibition: at the top concentration
# Summary of the method: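 HTRF: His6-menin (200 nM) and biotin-MLL-w.t. peptide (80 nM) preincubated 15 min, then compounds 1 hr at ambient, before Eu-cryptate anti-His (3.5 nM) and streptavidin-XL665 (10 nM) for 1 h; 50 mM Tris-HCl pH 7.5, 50 mM NaCl, 1 mM DTT, BSA.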
# On the % scale 0 is the no-effect control and ±100 the full control effect; potency means the concentration at half of the fitted maximal effect.
# Sequence of Menin (Homo sapiens) (O00255 whole entry, looked up): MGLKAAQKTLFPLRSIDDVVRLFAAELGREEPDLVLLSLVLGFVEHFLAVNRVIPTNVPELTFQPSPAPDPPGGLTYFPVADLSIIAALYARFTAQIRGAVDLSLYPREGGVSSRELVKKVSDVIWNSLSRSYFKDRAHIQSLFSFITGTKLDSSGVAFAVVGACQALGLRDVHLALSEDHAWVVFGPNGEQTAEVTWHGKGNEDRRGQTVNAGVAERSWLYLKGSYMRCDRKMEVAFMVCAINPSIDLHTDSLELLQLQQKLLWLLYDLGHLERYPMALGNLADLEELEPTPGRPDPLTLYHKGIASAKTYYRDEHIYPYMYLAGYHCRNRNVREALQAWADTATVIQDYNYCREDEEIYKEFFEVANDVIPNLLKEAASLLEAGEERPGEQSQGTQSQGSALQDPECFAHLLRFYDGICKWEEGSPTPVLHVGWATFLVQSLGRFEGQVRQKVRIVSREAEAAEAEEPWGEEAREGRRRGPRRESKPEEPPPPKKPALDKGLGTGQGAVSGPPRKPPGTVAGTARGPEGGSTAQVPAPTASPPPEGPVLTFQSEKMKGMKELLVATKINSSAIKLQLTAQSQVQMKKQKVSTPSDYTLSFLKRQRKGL
SMILES,"activity change, negative = inhibition",Potency
CN1CCN(CC(=O)Nc2ccc(S(=O)(=O)N(C)C)cc2)CC1,0.239% (inactive),–
C/C(=N\Nc1ccc(Cl)c(C(=O)O)c1)c1ccc[nH]1,6.1% (inactive),–
CCOc1ccc(CCNC(=O)C(C)N2C(=O)CC(C)(C)Sc3ccccc32)cc1 (centres undefined),10.9% (inactive),–
Cc1ccc(Nc2nc(N)[nH]c(=O)c2N=O)cc1,17.5% (inactive),–
Cc1nn(-c2ccccc2)c2nc(N)c(C(N)=O)cc12,11.3% (inactive),–
Cc1cccc(Nc2nnc(SCC(=O)NC(=O)Nc3ccc4c(c3)OCCO4)s2)c1,-25.2% (inactive),–
O=C(CSc1nnnn1-c1ccc(O)cc1)N1N=C(c2ccc3ccccc3c2)CC1c1ccccc1 (centres undefined),-19.9% (inactive),–
CCN(CCn1cccn1)Cc1ccccc1OCC(O)CN1CCc2ccccc2C1 (centres undefined),-6.8% (inactive),–
CCCN(CCC)CCCNC(=O)c1cc2c(=O)[nH]c3ccccc3c2s1,5.66% (inactive),–
O=C(/C=C/c1ccccc1)c1cccs1,2.03% [at 383 µM] (inactive),–
CCc1oc2ccccc2c1C(=O)c1cc(Br)c(O)c(Br)c1,-10.4% (inactive),–
COc1ccc(CN2CCN(C(C)C(=O)N(C)Cc3cccc(F)c3)CC2)cc1OC (centres undefined),-4.13% (inactive),–
O=C(COC(=O)c1ccc(NS(=O)(=O)c2cccs2)cc1)Nc1nc2c(F)c(F)c(F)cc2s1,–,39.8 µM (active)
Cc1ccc(NC(=O)CN(C)C(=O)COc2cccc3cccnc23)cc1,-4.79% [at 383 µM] (inactive),–
CC1CN(c2c3c(nc4ncnn24)CCCC3)CC(C)O1 (centres undefined),-3.06% (inactive),–
O=C(CCC1CCCCC1)NCCN1C2=NC[C@H](Cc3ccc(O)cc3)N2C[C@H]1Cc1ccc(O)cc1,-15.4% [at 383 µM] (inactive),–
O=C(CSc1nnc(-c2c[nH]c3ccccc23)o1)N1c2ccccc2CCc2ccccc21,-26.4% (inactive),–

SMILES,"activity change, negative = inhibition",Potency
CN(CCOc1ccc(Cl)cc1)CC(O)c1ccccc1 (centres undefined),-2.63% [at 383 µM] (inactive),–
COc1cccc(OC)c1NC(=O)CN1CCN(C)CC1,-0.577% (inactive),–
O=C(CSc1ccc(Cl)cc1)Nc1ccc(NC(=O)c2ccco2)cc1,-28.2% (inactive),–
NC(=O)c1ccc(NC(=O)c2cncn2-c2ccccc2)cc1,4.15% (inactive),–
Nc1cccc2c1C(=O)N(C(=O)c1ccco1)C2=O,13% (inactive),–
CCc1cc2c(N3CCN(c4nnc(CC)s4)CC3)ncnc2s1,–,25.1 µM (active)
COC(=O)c1ccccc1NC1=C/C(=N\S(=O)(=O)c2ccc(C(=O)O)cc2)c2ccccc2C1=O,-21.4% [at 383 µM] (inactive),–
O=C(Nc1cccn(Cc2c(Cl)cccc2Cl)c1=O)c1c(Cl)cccc1Cl,-10.9% [at 383 µM] (inactive),–
O=S(=O)(c1ccc(-c2csc(Nc3ccc(Br)cc3)n2)cc1)N1CCCC1,-9% [at 383 µM] (inactive),–
O=C1C(SCCO)=C(SCCO)C(=O)c2ccccc21,–,39.8 µM (active)
CC(=O)c1cccc(OCC(O)CNCC2COc3ccccc3O2)c1 (centres undefined),6.05% (inactive),–
CC(C)Cc1cc(C(=O)NCCCN2CCOCC2)no1,1.92% (inactive),–
O=C(/C=C/c1ccccc1)NC(NC(=S)Nc1cc(Cl)ccc1Cl)C(Cl)(Cl)Cl (centres undefined),-16.1% [at 383 µM] (inactive),–
Cc1ccc[n+](-c2nc([O-])sc2/C=N/Nc2ccc([N+](=O)[O-])cc2)c1,11.4% (inactive),–
O=C(O)c1cc(S(=O)(=O)O)cc(Nc2c3ccccc3nc3ccccc23)c1O,3.8% [at 383 µM] (inactive),–
O=C(c1cc(F)c(F)cc1Cl)N1CCN(c2ncccn2)CC1,-3.58% (inactive),–
O=S(=O)(NCCc1c[nH]c2ccccc12)c1ccccc1,1.89% [at 383 µM] (inactive),–
